16 molecules from PubChem BioAssay (NCATS) can be followed below.

Test [1] is described as follows: qHTS Assay for Lipid Storage Modulators (AID 1519; calls by dose curve; on activity change, negative = inhibition: on the % scale 0 is the no-effect control and ±100 the full control effect). The conditions noted are these: Drosophila S3 cells, BODIPY lipid droplet/cell ratio, laser cytometry, cells loaded with oleic acid. An outline of the steps:
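Cells seeded at 5,000 per well were treated with compounds over a concentration series and loaded with oleic acid (400 uM, as added). Lipid droplet fluorescence (488 nm excitation, 500-530 nm channel) was read by laser-scanning cytometry and normalized to 20 uM Triacsin C.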
A general note: Quantitative high-throughput screening tests each substance at several concentrations.

The target of test [2] is Alpha-galactosidase A (Homo sapiens) (UniProt P06280). The experiment in a line: Counterscreen for Glucocerebrosidase Inhibitors: qHTS Assay for Human alpha-Galactosidase at pH 4.5 (AID 992). Further: 0% is about no effect. The conditions noted are these: purified enzyme, fluorogenic substrate; series mostly up to 76.9 µM. An outline of the steps: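 Each compound is preincubated briefly with 2 nM enzyme before substrate addition (80 uM); plates then sit 20 min at ambient temperature, are quenched with 1M NaOH/1M glycine, and read fluorometrically.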
(In general: A counterscreen serves to expose hits that act by an unwanted route or on another target.)

Test [3] has as its target alpha-glucosidase (Oryza sativa, rice) (UniProt Q653V4). Briefly: Counterscreen for Glucocerebrosidase Inhibitors: qHTS Assay for Rice alpha-Glucosidase at pH 5.0 (AID 997).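 Further: 0% = full activity with enzyme and -100% = basal without enzyme.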 The settings on record: rice alpha-glucosidase enzyme activity; series mostly up to 76.9 µM. An outline of the steps:
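Endpoint fluorogenic assay at pH 5.0: compounds (0.7 nM to 77 uM) titrated against 4 nM rice enzyme and 400 uM 4-MU-alpha-glucoside for 20 min at room temperature; NaOH/glycine stop, read ex 365/em 440 nm, Hill-fitted AC50.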

A short description of test [4]: Validation of Assay for Modulators of Lamin A Splicing (AID 1459; active means well fitted curve in the direction sought with a large enough effect in the signal ratio; the % refers to the signal ratio;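 further: cells exposed to compound for two days before reading; 0% is about no effect; ratio rise marks activators and ratio drop marks inhibitors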). The conditions noted are these: Lamin A splicing dual RFP/GFP fluorescence reporter; series mostly up to 9.22 µM. An outline of the steps:
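HeLa S3 lamin A-EGFP/DsRed2 stable clone, 600 cells/well, Opti-MEM 2% FBS; compounds by pin tool; 48 hrs, 37 °C/5% CO2; Acumen 488 nm scan, objects 10-100 um; GFP/RFP intensity ratio.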

Test [5] deals with DNA repair nuclease/redox regulator APEX1 (Homo sapiens) (UniProt P27695). Briefly: qHTS Validation Assay for Inhibitors of the Human Apurinic/apyrimidinic Endonuclease 1 (APE1) (AID 1705; further: potency means the concentration at half of the fitted maximal effect;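 on activity change, negative = inhibition: TAMRA fluorescence gain over two minutes as APE1 cuts a quenched THF abasic duplex; on the % scale 0 is the no-effect control and ±100 the full control effect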). The settings on record: purified APE1 endonuclease activity, fluorescence, titration; series mostly up to 57.1 µM. An outline of the steps:
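qHTS, 1536-well. APE1 + cpd 15 min RT → 50 nM TAMRA/BHQ-2 THF-abasic dsDNA substrate → kinetic fluorescence, 3 reads/60 s; delta(read3−read1) = reaction progress. No-enzyme buffer = negative control.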

Test [6] can be described thus: Counterscreen for APE1 Inhibitors: Fluorescent Dye Displacement Validation Assay (AID 1707). Further: potency means the concentration at half of the fitted maximal effect.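 On activity change, negative = inhibition: plate controls were ThO with dsDNA and no compound for no effect and ThO without dsDNA for full effect.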 The conditions noted are these: fluorescent dye displacement from DNA; series mostly up to 57.1 µM. An outline of the steps: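 Loss of Thiazole Orange fluorescence marks promiscuous DNA binders. The dye (250 nM) is mixed with 50 nM abasic-site dsDNA in pH7.5 Tris buffer containing MgCl2, then compounds are added and emission is read once.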

Test [7] has as its target Endonuclease 4 (Escherichia coli (strain K12)) (UniProt P0A6C1). Briefly: Counterscreen for APE1 Inhibitors: qHTS Validation Assay for Inhibitors of Endonuclease IV (AID 1708). Further: on the % scale 0 is the no-effect control and ±100 the full control effect. The conditions noted are these: E. coli endonuclease IV, DNA cleavage fluorescence; series mostly up to 57.1 µM. An outline of the steps:
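Conditions: 2 nM enzyme, 50 nM TAMRA/BHQ-2 substrate, pH 7.5 Tris buffer with 2 mM MgCl2, RT. Compound preincubation 15 min; readout three fluorescence reads 60 s apart, third-minus-first.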

[8] abbreviates: measured here: cell count channel max response.
Where [9] appears, read: measured here: lipid channel max response.

Values joined by “and” are separate entries in the source; they are usually repeats but may differ in a detail not shown here. Identical values can stand only once. Results filed as inconclusive are left out. Active and inactive are the calls of the source. Unless noted, the call rests on the fitted dose curve; in most records, active means well fitted curve in the direction sought with a large enough effect; inconclusive means small, poorly fitted or top-dose-only effect, or another doubt; inactive means no such curve, though single readings can be large; an effect the other way counts as inactive or inconclusive.

Chain of Alpha-galactosidase A (Homo sapiens) (P06280 whole entry, looked up): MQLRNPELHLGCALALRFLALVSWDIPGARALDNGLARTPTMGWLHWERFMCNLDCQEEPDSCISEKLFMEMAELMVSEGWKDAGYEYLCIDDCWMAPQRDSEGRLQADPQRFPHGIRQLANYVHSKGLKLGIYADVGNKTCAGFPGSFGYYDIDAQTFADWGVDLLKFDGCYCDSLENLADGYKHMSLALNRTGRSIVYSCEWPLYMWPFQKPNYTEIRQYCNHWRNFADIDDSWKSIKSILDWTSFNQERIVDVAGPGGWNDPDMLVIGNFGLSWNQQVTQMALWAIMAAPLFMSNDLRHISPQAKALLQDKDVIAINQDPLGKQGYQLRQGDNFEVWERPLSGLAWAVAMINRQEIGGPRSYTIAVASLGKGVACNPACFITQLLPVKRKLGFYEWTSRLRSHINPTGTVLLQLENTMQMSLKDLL
Chain of DNA repair nuclease/redox regulator APEX1 (Homo sapiens) (P27695 whole entry, looked up): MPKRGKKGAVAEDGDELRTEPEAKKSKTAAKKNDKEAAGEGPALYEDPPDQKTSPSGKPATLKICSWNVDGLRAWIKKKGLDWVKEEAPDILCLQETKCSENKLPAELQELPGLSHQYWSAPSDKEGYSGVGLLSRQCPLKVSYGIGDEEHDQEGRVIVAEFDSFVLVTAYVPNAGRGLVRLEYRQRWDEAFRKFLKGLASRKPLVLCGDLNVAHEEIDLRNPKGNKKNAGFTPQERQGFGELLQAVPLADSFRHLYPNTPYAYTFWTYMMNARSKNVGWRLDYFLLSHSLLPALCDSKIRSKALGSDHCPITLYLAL

In the case of `CN(C)CCN(Cc1ccccc1)c1ccccn1`, the activity change, negative = inhibition in test [1] (at 57.5 µM (top of the series)) is 1.48% (inactive). Besides, the max response in test [1] (setting [8]) was 12.3%; in test [1] (setting [9]) it was 16.2%.
As to `C=Cc1c(C)c2cc3[nH]c(cc4nc(cc5nc(cc1[nH]2)C(C)=C5CCC(=O)O)C(CCC(=O)O)=C4C)c(C)c3C=C`, the outcome in test [2], in test [3] and in test [4] was inactive. The activity change, negative = inhibition in test [1] (at 57.5 µM (top of the series)) is 12.2% (inactive). The figures for the max response in test [1] (setting [8]) and in test [1] (setting [9]) were 1.69% and 21.3%, respectively. The figures for the Potency in test [5] and in test [6] were 5.01 µM (active) and 7.94 µM (active), respectively. Further, the Potency result in test [7] is “inactive”.
Turning to `CNCC(O)c1ccc(O)c(O)c1` (stereo unspecified), in test [4], the molecule was classed as inactive. For the same molecule, the Potency result in test [5], in test [6] and in test [7] was “inactive” in each case.
Take `Cc1c(Cl)cccc1Nc1ccccc1C(=O)O`: in test [1] (at 25.7 µM (top of the series)), the activity change, negative = inhibition is -0.93% (inactive). The max response is -6.86% in test [1] (setting [8]) and -11.8% in test [1] (setting [9]).
In the same order, the values of `C[C@H](N)[C@H](O)c1cccc(O)c1` are -0.37% (inactive), 15.1% and 15%.
Consider `CCN(CC)C(C)CN1c2ccccc2Sc2ccccc21` (stereo unspecified), for which, in test [1] (at 57.5 µM (top of the series)), the activity change, negative = inhibition was 2.47% (inactive). In addition, the figures for the max response in test [1] (setting [8]) and in test [1] (setting [9]) were -20.9% and -15.4%, respectively.
Consider `O=C(Oc1ccccc1C(=O)O)c1ccccc1O`, for which the activity change, negative = inhibition in test [1] (at 57.5 µM (top of the series)) is 4.87% (inactive). Moreover, the results for the max response in test [1] (setting [8]) and in test [1] (setting [9]) were -1.82% and 6.63%, respectively.
For `OCC(O)CN1CCN(c2ccccc2)CC1` (stereo unspecified), in that order: 11.8% (inactive), 18.2% and 35.4%.
For `CCN(CC)CCNC(=O)c1cc(Cl)c(N)cc1OC`, the call in test [2], in test [3] and in test [4] was inactive. For the same molecule, the activity change, negative = inhibition in test [1] (at 25.7 µM (top of the series)) is -0.223% (inactive); in test [1] (at 57.5 µM (top of the series)) it was 6.86% (inactive). The max response in test [1] (setting [8]) was -7.61% and 4.16%; in test [1] (setting [9]), -6.48% and 12.9%. Further, the Potency result in test [5], in test [6] and in test [7] was “inactive” in each case.
As for `CC(=O)c1ccc2c(c1)N(CCCN(C)C)c1ccccc1S2`, the activity change, negative = inhibition in test [1] (at 25.7 µM (top of the series)) was -1.98% (inactive). In addition, the max response in test [1] (setting [8]) is 0.996%; in test [1] (setting [9]), -1.83%.
Regarding `CC(C)(C(=O)O)c1ccc(C(O)CCCN2CCC(C(O)(c3ccccc3)c3ccccc3)CC2)cc1` (stereo unspecified), the outcome in test [4] was inactive. The activity change, negative = inhibition in test [1] (at 57.5 µM (top of the series)) was 2.57% (inactive) and -0.0758% (inactive). Moreover, the max response in test [1] (setting [8]) was 23% and -17.7%; in test [1] (setting [9]) it was 28% and -18.6%. In addition, the Potency entry in test [6] and in test [7] was “inactive” each time.
On to `CC(CN(C)C)CN1c2ccccc2CCc2ccccc21` (stereo unspecified), for which the call in test [4] was inactive. For the same molecule, the activity change, negative = inhibition in test [1] (at 57.5 µM (top of the series)) was 8.3% (inactive) and -0.445% (inactive). Further, the max response was -4.41% and -13% in test [1] (setting [8]); 4.99% and -13.2% in test [1] (setting [9]). Also, the Potency result in test [5] and in test [6] was “inactive” throughout.
Turning to `OCc1cc(C(O)CNCCCCCCOCCCCc2ccccc2)ccc1O` (stereo unspecified), the result in test [2], in test [3] and in test [4] was inactive. Besides, the activity change, negative = inhibition in test [1] (at 57.5 µM (top of the series)) was -1.85% (inactive). Also, the figures for the max response in test [1] (setting [8]) and in test [1] (setting [9]) were 12.8% and 10.1%, respectively. Also, the Potency result in test [5], in test [6] and in test [7] was “inactive” throughout.
As to `CNCCC(Oc1ccc(C(F)(F)F)cc1)c1ccccc1` (stereo unspecified), in test [4], the result was inactive. Also, the Potency entry in test [6] and in test [7] was “inactive” in each case.
Turning to `CC(C)(C)c1onc(OCP(=O)(O)O)c1CC(N)C(=O)O` (stereo unspecified), the molecule was called inactive in test [4]. In test [1] (at 57.5 µM (top of the series)), the activity change, negative = inhibition was -0.922% (inactive). Also, the max response in test [1] (setting [8]) was -37.6%; in test [1] (setting [9]) it was -40.1%. In addition, the Potency entry in test [5], in test [6] and in test [7] was “inactive” in each case.
As for `CC1=C(CC(=O)O)c2cc(F)ccc2/C1=C\c1ccc(S(C)(=O)=O)cc1`, the molecule was called inactive in test [2], in test [3] and in test [4]. Besides, the Potency result in test [5], in test [6] and in test [7] was “inactive” in each case.
